# The campaign covered roughly 310,000 compounds. About 1,000 (0.32%) were called active. Only a sample is shown. Potency and affinity values are given separately. Unmarked numbers belong to inactive results. No rule for the calls is given here.
# Test: Inhibition of PhoP regulon, Salmonella typhi GFP reporter cells, confirmation, 4 h (AID 1850);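 also: 0% = induced wells with vehicle and 100% = uninduced wells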
# Conditions: Salmonella Typhi PhoP-promoter GFP reporter, fluorescence, at 50 µM, hits give high values
row,Structure (SMILES),inhibition [%]
1,CC(=O)Nc1ccc2c(c1)nc1n2CCSC1,11.9
2,Cc1cc(/C=C2\C(=O)NC(=O)N(c3ccc(Cl)cc3)C2=O)c(C)n1-c1cccc(C(=O)O)c1,-15.1
3,Cc1ccc(/C=N/NC(=O)c2nnn(-c3nonc3N)c2CN(C)c2ccccc2)s1,0.97
4,C/C(N=Nc1nc2ccccc2s1)=N\Nc1ccccc1O,16.1
5,Oc1ccccc1N=N/C(=N/Nc1ccccc1O)c1ccccc1,-5.08
6,O=C(Cn1nc(C(F)F)cc1C(F)F)NNC(=S)Nc1ccc(Cl)cc1,8.04
7,O=C(Cn1nc(C(F)F)cc1C(F)F)NNC(=S)Nc1ccc(F)cc1,-9.87
8,COC1(OC)N=C(N)C2(C#N)C(c3ccccc3)NC(C)=CC12C#N (configuration not stated),22.3
9,CC(Oc1ccc(Br)cc1)C(=O)N(C)CC(=O)Nc1ccc(N2CCOCC2)cc1 (configuration not stated),-2.3
10,Cc1cc(N2CCN(c3ccccc3)CC2)nc(NCc2ccccc2)n1,-4.52
11,Cc1cc(Nc2cccc(F)c2)nc(NCc2ccccc2)n1,-0.63
12,Cc1cc(N2CCCCC2)nc(NCc2ccccc2)n1,5.84
13,Cc1cc(Nc2ccccc2)nc(NCc2ccccc2)n1,-0.96
14,Cc1cc(N/N=C/c2ccccc2)nc(NCc2ccccc2)n1,-6.44
15,CCCCNc1cc(C)nc(NCc2ccccc2)n1,15.8
16,Cc1cc(OC2CCCCC2)nc(NCc2ccccc2)n1,-3.41
17,Cc1ccc(/C=N/Nc2cc(C)nc(NCc3ccccc3)n2)cc1,8.63
18,CCOc1ccc(S(=O)(=O)Nc2ccccc2C(=O)NCc2ccco2)cc1,-4.17
19,CCOCCCNC(=O)c1ccc(N(C)S(=O)(=O)c2ccc(OC)cc2)cc1,-7.69
20,CCCCCC(O)CCC(=O)NNC1=CC(=O)CC(C)(C)C1 (configuration not stated),5.33
21,CC(=O)NCCCC(=O)NN1C(=S)N(Cc2ccccc2)C(=O)C1CC(=O)Nc1cccc(C)c1 (configuration not stated),-3.38
22,COc1ccc(CCNC(=O)c2ccc(OCC(=O)N3CCOCC3)c(OC)c2)cc1OC,2.3
23,O=C(NC(=S)Nc1ccc(S(=O)(=O)Nc2nccs2)cc1)c1cccc(F)c1,9.55

row,Structure (SMILES),inhibition [%]
1,O=C(Nc1cc(Br)c(O)c(Br)c1)c1cccc(NC(=O)c2ccco2)c1,-5.68
2,O=C(Nc1cccc(N=Cc2cc(Br)cc(Br)c2O)c1)c1ccco1,18.1
3,O=C(Nc1cccnc1)c1ccc(Br)c(S(=O)(=O)N2CCCC2)c1,1.47
4,O=C(Nc1nnc(-c2ccccn2)o1)c1cccc(Br)c1,3.24
5,O=C(Nc1nnc(-c2ccccn2)o1)c1ccc(Br)cc1,-1.87
6,O=C(Nc1nnc(-c2ccco2)o1)c1ccc(Cl)cc1,0.38
7,Cc1cccc(C(=O)Nc2nnc(-c3ccco3)o2)c1,-1.28
8,Cc1cccc(CC(=O)N2CCC(n3nccc3NC(=O)C3CC3)CC2)c1,-7.5
9,O=C(NCc1ccccc1)c1nc(-c2cccs2)no1,-1.19
10,CN(Cc1ccon1)C(=O)C1CCC(=O)N(Cc2ccc(Cl)cc2)C1 (configuration not stated),-14.1
11,Cc1cc(C(=O)CC#N)c(C)n1-c1ccc(OC(F)F)cc1,-0.727
12,O=C(C[n+]1ccc2ccccc2c1)c1cccc2ccccc12,-0.15
13,Cc1ccc(S(=O)(=O)NNC(=O)c2sc(=S)n(C)c2C)cc1,-24.1
14,Cc1ccc(N2C(=O)C3C4C=CC(CNC(=S)N5CCN(c6ccccn6)CC5)(O4)C3C2=O)cc1 (configuration not stated),5.6
15,COc1ccc(/C=N\NC(=O)c2cccc(F)c2)cc1COc1ccccc1,-7.03
16,C[C@H]1[C@H](NC(=O)C(=NOC(C)(C)C(=O)O)c2csc(N)n2)C(=O)N1S(=O)(=O)O,1.3
17,C=CC1=C(C(=O)O)N2C(=O)C(NC(=O)Cc3ccccc3)C2SC1 (configuration not stated),-5.97
18,CC1=C(C(=O)O)N2C(=O)C(NC(=O)CCCC(=O)O)C2SC1 (configuration not stated),10.9
19,CC1=C(C(=O)O)N2C(=O)C(NC(=O)c3ccn(C)n3)C2SC1 (configuration not stated),7.91
20,O=C(O)C[C@H]1c2ccccc2S(=O)(=O)N1c1ccccc1,-12.5
21,Cc1nn(Cc2noc(C(=O)NCc3ccc(F)cc3)n2)c(C)c1Br,5.51
22,O=C(CCc1nnc(Cc2cccc(C(F)(F)F)c2)o1)NC1CC1,2.17
23,COc1ccc(N(CC(=O)Nc2ccccc2C(=O)NCCc2ccccc2)S(C)(=O)=O)cc1OC,-12.9

row,Structure (SMILES),inhibition [%]
1,CC(=O)Nc1ccc(S(=O)(=O)Oc2ccccc2N2C(=O)C3C4CCC(C4)C3C2=O)cc1 (configuration not stated),1.86
2,COc1ccc(N(CC(=O)NC2CC3CCC2C3)S(=O)(=O)c2ccc(C)cc2)cc1 (configuration not stated),-6.68
3,CN(C)CCCNc1ccc(-c2n[nH]c(=O)c3ccccc23)cc1[N+](=O)[O-],-4.76
4,Cc1ccc2nc(C)c(Cl)c(=O)n2c1,-9.57
5,COc1ccc(CCNC(=O)CCCCC(=O)NCCc2ccc(OC)cc2)cc1,-3.5
6,O=S(=O)(NC1CCCCCC1)c1cccc2cccnc12,5.87
7,COc1ccc(C(=O)O/N=C(/c2ccccc2)c2ccncc2)cc1OC,-4.7
8,COc1c(O)c(O)c2oc(-c3ccccc3)cc(=O)c2c1OC,9.73
9,O=c1cc(-c2ccc(O)cc2)oc2cc(O)cc(O)c12,1.38
10,CCOC(=O)CC1(C)OCC(C[N+]2(C)CCCCC2)O1 (configuration not stated),5.82
11,COC(=O)[C@@H]1C[C@@]2(O)[C@H](O)[C@H](O)[C@H](O)C[C@H]2N1Cc1ccc(-c2ccccc2)cc1,-7.22
12,CC1CCN(CCNC(=O)c2ccc3c(=O)n(Cc4ccc(Cl)cc4)c(=S)[nH]c3c2)CC1,4.39
13,COC(=O)c1ccc2c(=O)n(Cc3ccc(C(=O)NCCCN4CCC(C)CC4)cc3)c(=S)[nH]c2c1,2.98
14,COc1ccc(S(=O)(=O)NN(C)c2ncc(C(F)(F)F)cc2Cl)cc1,2.03
15,CC(=O)NCCC(=O)NCC1(N(C)Cc2ccccc2)Cc2ccccc2C1,-1.56
16,c1ccc(-c2cc(N3CCCCC3)nc(-c3ccccc3)n2)cc1,5.32
17,CO[C@@]12[C@H](COC(N)=O)C3=C(C(=O)C(C)=C(N)C3=O)N1C[C@@H]1N[C@@H]12,6.71
18,O=C(ONC1=NCCCCC1)c1cccc([N+](=O)[O-])c1,-5.28
19,Cc1ccnc(-n2c(C)nc3ccccc3c2=O)c1,-16
20,O=C(NC1CC2CCCC(C1)N2C(=O)Nc1ccccc1)c1ccccc1 (configuration not stated),-0.41
21,COc1cc(C)c(CN2CCC(n3nccc3NC(=O)C3CCOC3)CC2)cc1C (configuration not stated),-6.02
22,CC(C)N1CC(C(=O)Nc2ccc(C#N)cc2)CC1=O (configuration not stated),-2.49
23,Cc1cc(Cl)ccc1OCC(=O)n1cc(C(=O)c2cc(Cl)ccc2O)cn1,-8.17

row,Structure (SMILES),inhibition [%]
1,Cc1ncc(CC(=O)n2cc(C(=O)c3cc(F)ccc3O)cn2)s1,23.5
2,O=C(NCCc1ccccc1)c1nccc2ccccc12,3.49
3,COCCC(=O)N1CCC(Oc2ccc(C(=O)N3CCC[C@H]3CO)cc2)CC1,-1.9
4,CCOC(=O)C1CCCN(C2CCN(Cc3nc(Cc4ccccc4)no3)CC2)C1 (configuration not stated),-4.46
5,CS(=O)(=O)c1ccc(C(=O)NCc2ccccc2F)cc1,2.01
6,CS(=O)(=O)c1ccc(C(=O)NC(Cc2ccccc2)c2ccccc2)cc1 (configuration not stated),2.4
7,Cc1ccc(NC(=S)NC(CO)C(O)c2ccc([N+](=O)[O-])cc2)cc1 (configuration not stated),8.81
8,O=C(O)c1cc(S(=O)(=O)NC(CO)C(O)c2ccc([N+](=O)[O-])cc2)ccc1Br (configuration not stated),5.04
9,Cc1ccc(-n2nc(C(=O)NN)c(C)c(C#N)c2=O)cc1Cl,-0.01
10,CCOC(=O)N1CCC(NC(=O)c2ccccc2C(=O)O)CC1,2.93
11,CCN(CC)S(=O)(=O)c1ccc(C)c(NC(=O)COc2ccc3c(C)cc(=O)oc3c2)c1,-6.3
12,CCCn1nnc(NC(=O)c2ccc([N+](=O)[O-])cc2Cl)n1,-8.6
13,Fc1ccc(-c2nc3ccccn3c2NCc2ccc3c(c2)OCO3)cc1,-6.33
14,Cc1ccc(CNC(=O)C(=O)NCCC2=CCCCC2)cc1,-20.6
15,O=C(NCCC1=CCCCC1)C(=O)NCc1ccccc1,-1.97
16,Clc1ccc(CNCCC2=CCCCC2)cc1,-4.93
17,Cc1ccc(NC(=S)NCCC2=CCCCC2)cc1,-0.73
18,CC(C)[C@H](NC(=O)c1ccccc1Cl)C(=O)OCc1cc([N+](=O)[O-])cc2c1OCOC2,-4.37
19,O=C(O)CCC(=O)Nc1nc2nccc(-c3ccccc3)n2n1,-7.87
20,CCOc1cc(/C=C2/C(=N)N3N=C(C)SC3=NC2=O)ccc1OS(=O)(=O)c1ccc(C)cc1,18.2
21,O=C(Nc1cc2c3c(c1)CC(=O)N3CCC2)c1ccc(Br)o1,2.71
22,CCNC(=S)NNC(=O)c1cc(-c2cccc(OCC)c2)nc2ccccc12,10.8
23,O=C(CCc1ccccc1)NNC(=O)c1ccccc1Br,-5.24

# — PubChem BioAssay AID1850 (Southern Research Specialized Biocontainment Screening …, 2009)
